Compounds with a hit are over-represented: about 18% of the library has one in this group of screens.
IL-1B inflam inh – inflammasome signaling inhibition, IL-1 beta readout. THP-1 LPS/ATP IL-1B secretion, AlphaLISA, 16 h; active compounds read low. activity change, % at 57.5 µM. actives 4.7% (n = 360,000). AID 743279; in the data active means activity change below about -50%; inconclusive means mostly about -30% to -49%; further: on the % scale 0 is the no-effect control and ±100 the full control effect
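Secreted IL-1B measured by AlphaLISA bead assay after 16 h compound exposure of THP-1 cells; compounds (final up to 57.5 uM) added 1 h before LPS (250 ng/mL) and ATP (1.25 mM) stimulation; lower signal means less secretion.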
HepG2 viability – HepG2 cytotoxicity, counter-screen for TGF-b inhibitors | HepG2 CAGA-GFP viability, ATP luminescence, 18 h | Potency, µM (series often up to 46.1 µM), for inactives: at the top dose activity change, negative = cytotoxicity, actives largely listed as cytotoxic | actives 0.76% (n = 410,000) | AID 588856; further: potency means the concentration at half of the fitted maximal effect
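CellTiter-Glo luminescence gave cytotoxicity after 18 hours at 37 degrees C. The cells were HepG2 CAGA-GFP in 1% FBS DMEM, stimulated with 500 pg/mL TGF-beta after compound addition. %Activity was normalised to no-cell wells (complete cell-killing) and DMSO (no toxicity), and curves were fitted and classified.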
TDP1 inh – inhibitors of human tyrosyl-DNA phosphodiesterase TDP1. actives 0.28% (n = 350,000). recombinant TDP1, AlphaScreen DNA substrate cleavage. Q9NUW8. Potency, µM (series often up to 130 µM), for the others: top-dose activity change, negative = inhibition, actives largely listed as inhibitors. AID 485290; further: potency means the concentration at half of the fitted maximal effect; on the % scale 0 is the no-effect control and ±100 the full control effect; nearly all actives have a fitted effect of over 40% in size
Target sequence (Q9NUW8 whole entry, looked up): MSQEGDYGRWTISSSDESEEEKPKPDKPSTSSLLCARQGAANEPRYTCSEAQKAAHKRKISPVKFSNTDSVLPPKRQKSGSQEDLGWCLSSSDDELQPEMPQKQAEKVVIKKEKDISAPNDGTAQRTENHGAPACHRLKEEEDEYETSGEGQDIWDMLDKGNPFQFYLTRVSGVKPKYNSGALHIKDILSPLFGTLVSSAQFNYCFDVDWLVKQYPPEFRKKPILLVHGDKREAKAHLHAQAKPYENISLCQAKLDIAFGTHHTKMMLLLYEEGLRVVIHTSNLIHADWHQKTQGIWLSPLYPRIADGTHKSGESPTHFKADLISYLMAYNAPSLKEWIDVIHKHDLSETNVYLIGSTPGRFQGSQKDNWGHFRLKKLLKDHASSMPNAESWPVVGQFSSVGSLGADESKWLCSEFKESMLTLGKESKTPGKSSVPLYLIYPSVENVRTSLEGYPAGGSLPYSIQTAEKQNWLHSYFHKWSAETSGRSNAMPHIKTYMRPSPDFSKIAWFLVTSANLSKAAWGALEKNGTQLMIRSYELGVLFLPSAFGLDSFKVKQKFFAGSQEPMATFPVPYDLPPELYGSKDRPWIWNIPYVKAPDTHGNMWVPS
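Tdp1 1 nM final; 15 min RT w/ cpd; substrate 15 nM, 5 min; beads 10 ug/ml, 10 min; AlphaScreen read. Neg ctrl: no enzyme.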
TGFb inhibitor – inhibitors of TGF-b signaling; HepG2 CAGA-GFP TGF-b/SMAD3 reporter, GFP fluorescence, 18 h; TGF-beta stimulated, 500 pg/mL final; Potency, µM (doses to about 46.1 µM), for inactives: top-dose activity, negative = inhibition, most hits filed as inhibitors; actives 1.2% (n = 410,000); AID 588855; further: potency means the concentration at half of the fitted maximal effect; on the % scale 0 is the no-effect control and ±100 the full control effect; nearly all actives have a fitted effect of over 65% in size
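HEPG2 CAGA-GFP cells (1000/well, DMEM with 1% FBS) were pre-incubated 2 h at 37 degrees C, given compound by pin tool, then stimulated with TGF-beta at 500 pg/mL final for 18 h before per-cell GFP fluorescence imaging.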
DT40 TDP1 no CPT – qHTS for Inhibitors of human tyrosyl-DNA phosphodiesterase 1 (TDP1): qHTS in cells in absence of CPT; DT40 Tdp1-/- hTDP1 cells, no CPT, ATP luminescence, 48 h; Potency, µM (doses to about 46.2 µM), without a hit: top-dose activity change, negative = growth inhibition, hits mostly inhibitors; actives 15% (n = 420,000); AID 686978, 2013; further: potency means the concentration at half of the fitted maximal effect; on the % scale 0 is the no-effect control and ±100 the full control effect; nearly all actives have a fitted effect of over 55% in size
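Growth kinetics read by CellTiter-Glo luminescence after ≥48 hr at 37 °C. Cells: DT40 Tdp1-/- stably carrying human TDP1, 400 per well, compound exposure in the absence of CPT (DMSO vehicle).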
TDP1 cell CPT – DT40-hTDP1 cell growth loss with CPT | chicken DT40 Tdp1-/-;hTDP1 cells + 20 nM CPT, ATP luminescence, 48 h | Potency, µM (series often up to 46.2 µM), for inactives: top-dose activity change, negative = growth inhibition, most hits filed as inhibitors | actives 12% (n = 420,000) | AID 686979; further: potency means the concentration at half of the fitted maximal effect; on the % scale 0 is the no-effect control and ±100 the full control effect; nearly all actives have a fitted effect of over 55% in size
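Cell growth measured by CellTiter-Glo luminescence after a minimum 48 h, 37 C compound exposure with 20 nM CPT in Tdp1-knockout DT40 cells stably expressing hTDP1, seeded 400/well; qHTS titration format.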
An asterisk follows results filed as active; ? = inconclusive; nt = no result given; ! = a repeat was not active; [ ] = another dose, or the depositor's remark. Unless noted, the call rests on the fitted dose curve; in most records, active means well fitted curve in the direction sought with a large enough effect; inconclusive means small, poorly fitted or top-dose-only effect, or another doubt; inactive means no such curve, though single readings can be large; an effect the other way counts as inactive or inconclusive.

SMILES | IL-1B inflam inh | HepG2 viability | TDP1 inh | TGFb inhibitor | DT40 TDP1 no CPT | TDP1 cell CPT
CCc1ccc(NC(=O)C2CCCN2S(=O)(=O)c2ccc3c(c2)CCCC(=O)N3)cc1 (configuration not stated) | nt | -33% | 3% | ? | 18µM* | 16µM*
CC(C)CNS(=O)(=O)c1ccc(CCC(=O)N2CCCC2)cc1 | -1 | -14% | -5% | -2% | 11% | 22%
COc1ccc(C(CNC(=O)COc2ccccc2)N2CCCCC2)cc1 (configuration not stated) | 0 | 9% | 1% | ? | 0% | -25%
COC(=O)CNC(=O)C1Nc2ccc(OC(F)(F)F)cc2C2C=CCC12 (configuration not stated) | 18 | -3% | nt | -14% | ? | ?
CC1(C)OCC(CSC2=C(SCC3COC(C)(C)O3)C(=O)c3ncccc3C2=O)O1 (configuration not stated) | nt | nt | 3% | nt | nt | nt
CC(C)(CNC(=O)c1cc(Cl)c(O)c(Cl)c1)N1CCCCC1 | 4 | -3% | nt | 5% | 9% | 1%
Cc1cc(C)c2c(c1)N[C@H](c1cccs1)[C@@H]1CCO[C@H]21 | -15 | -17% | 1% | 19% | ? | -21%
Nc1ncnc2c1ncn2[C@@H]1O[C@H](CO)[C@@H](O)[C@@H]1O | -3 | 22% | nt | 2% | 0.37µM* | 0.46µM*
CC12CCC(=O)N1C(C(=O)Nc1cc(Cl)ccc1N1CCCC1)CS2 (configuration not stated) | -2 | -4% | 6% | -14% | ? | 4%
CCOC(=O)c1c(C)nc2sc3c(c2c1-c1ccc(OC)cc1)NC(c1ccccc1)NC3=O (configuration not stated) | 81 | 2% | 2% | 23% | 18µM* | ?
COCCNC(=O)C1(C)CCCN(C(=O)c2ccccc2F)C1 (configuration not stated) | 9 | -11% | nt | -7% | -1% | -7%
CC1=NN(C(N)=S)C(=O)C1N=Nc1ccc(O)cc1 (configuration not stated) | 49 | -4% | -8% | -17% | 26µM* | -20%
COc1ccc(OC)c(Nc2c3c(nc4ccccc24)CCC3)c1 | -75* | -14% | 9% | 11µM*! | 0.58µM* | 0.73µM*
O=[N+]([O-])c1ccccc1OCCN1CCOCC1 | 12 | 4% | nt | -4% | 2% | 18%
Cc1cc(NC(=O)c2cnn3c(C(F)F)cc(-c4ccccc4)nc23)no1 | -12 | 3% | 4% | -24% | 9.2µM* | 15µM*
COc1cccc(N2C(=O)c3ccccc3C2=O)n1 | nt | nt | 0% | nt | nt | nt
Fc1ccc(C(c2nnc(-c3ccccc3)o2)N2CCN(c3ccccc3)CC2)c(Cl)c1 (configuration not stated) | nt | -27% | 11% | ? | 21µM* | ?
CCS(=O)(=O)c1ccc(-c2csc(-c3ccccc3)n2)c(Cl)c1Cl | -12 | -26% | 3% | -7% | 21µM* | 16µM*
Cc1cccc(-c2ccc3ncnc(NCc4cccs4)c3c2)c1 | nt | -31% | 1% | ? | nt | nt
Cc1cc(=O)oc2c3c(cc(OCC(=O)NCc4ccco4)c12)OC(C)(C)CC3 | -14 | -5% | nt | 13% | ? | ?
COCCNCCCCOc1ccc(Br)cc1C | -29 | -28% | -6% | 0% | 23µM* | ?
CC(=O)OCC(=O)[C@@]12N=C(C)O[C@@H]1C[C@H]1[C@@H]3CCC4=CC(=O)C=C[C@]4(C)[C@H]3[C@@H](O)C[C@@]12C | nt | nt | nt | nt | -9% | 4%
CCc1nn(CC(=O)NCCN2CCN(C)CC2)c(=O)c2cc3c(OC)cccc3n12 | -7 | 11% | 6% | -1% | 0% | 4%
CC(=O)N1CCCc2cc(S(=O)(=O)N3CCCC(C(=O)Nc4cccc(Cl)c4C)C3)ccc21 (configuration not stated) | nt | -32% | 0% | -25% | ? | 16µM*
CCOc1ccc(CCNC(=O)CCCc2nnc3n(CC(C)C)c(=O)c4sccc4n23)cc1 | nt | -23% | 8% | -21% | 18µM* | ?
SMILES | IL-1B inflam inh | HepG2 viability | TDP1 inh | TGFb inhibitor | DT40 TDP1 no CPT | TDP1 cell CPT
O=C(C1CCN(S(=O)(=O)c2ccccc2)CC1)N1CCN(Cc2ccccc2)CC1 | 0 | 4% | 3% | -17% | ? | ?
c1coc(CNc2nc(NCc3ccco3)c3ccccc3n2)c1 | nt | -12% | nt | 0.71µM* | 13µM* | 11µM*
Cc1cccc(N2C(=O)CC(Sc3nccc(C)n3)C2=O)c1 (configuration not stated) | 24 | 16% | nt | 5% | -21% | ?
CC(=O)/C(C#N)=C1\NC(=O)C(Cc2ccc(C)c(Cl)c2)S1 (configuration not stated) | 38 | -167% | -1% | -13% | 2.1µM* | 10µM*
CSc1ccc(CN2C(=O)C(F)(F)Oc3c(C(C)=O)cccc32)cc1 | -7 | -17% | nt | 20% | 16µM* | 18µM*
COc1ccc(CN2CCN(C3CCC3)CC2CCO)cc1C (configuration not stated) | -11 | 9% | 0% | -2% | -9% | -1%
CCOC(=O)c1ccc(Nc2nnc(C(C)(C)C)c(=O)[nH]2)cc1 | -91* | -73% | 5% | ? | 23µM* | ?
C=CCNC(=O)c1onc(CS(=O)(=O)c2cc(C)cc(C)c2)c1C(=O)NCC=C | -3 | -7% | 0% | -2% | ? | -20%
CN(Cc1ccc(F)cc1)S(=O)(=O)c1ccc2[nH]c(=O)[nH]c2c1 | -5 | -18% | nt | -7% | -28% | -7%
CCc1ccc(-n2nc3ccc(NC(=O)c4cc5ccccc5o4)cc3n2)cc1 | nt | -4% | nt | 1% | 4.6µM* | ?
CC(=O)NC1=NC(=O)/C(=C/c2cc(C)n(-c3cccc(C(=O)O)c3)c2C)S1 | 4 | 1% | 3.5µM* | 30% | ? | 2%
CC1(CO)CCCC1NCCNC1CCCC1(C)CO (configuration not stated) | 10 | 3% | nt | 24% | 0% | 2%
Cc1ccc2c(c1)CN(CCC(=O)NCc1cc(C)n(C)n1)CC(C)O2 (configuration not stated) | nt | nt | nt | nt | -12% | 24%[9.04 µM]
